Compound activity as filed in PubChem BioAssay.
Giardia killer: kills Giardia lamblia; AID 540267; Giardia lamblia trophozoite viability; activity change, % at 7.66 µM, hits read low; actives 0.15% (n = 340,000); in the data active = activity change below about -80%; inconclusive = between about -30% and that limit;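 also: parasites exposed to compound for two days anaerobically before the ATP read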
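Giardia lamblia trophozoites (100 cells/well) were incubated with compounds for 48 h at 37 deg C under anaerobic conditions. Viability was read as ATP content by one-step luminescence after 15-30 min at room temperature.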
B2AR arrestin: agonists driving beta-arrestin recruitment to human beta2-adrenergic receptor; P07550; beta-arrestin recruitment to beta2AR, cell-based reporter; Potency, µM (doses to about 46.1 µM), actives largely listed as activators; actives 0.02% (n = 330,000); active = well fitted activation curve with a large enough effect; inconclusive = small, poorly fitted or top-dose-only effect; also: nearly all actives have a fitted effect of over 65% in size
Target sequence (P07550 whole entry, looked up): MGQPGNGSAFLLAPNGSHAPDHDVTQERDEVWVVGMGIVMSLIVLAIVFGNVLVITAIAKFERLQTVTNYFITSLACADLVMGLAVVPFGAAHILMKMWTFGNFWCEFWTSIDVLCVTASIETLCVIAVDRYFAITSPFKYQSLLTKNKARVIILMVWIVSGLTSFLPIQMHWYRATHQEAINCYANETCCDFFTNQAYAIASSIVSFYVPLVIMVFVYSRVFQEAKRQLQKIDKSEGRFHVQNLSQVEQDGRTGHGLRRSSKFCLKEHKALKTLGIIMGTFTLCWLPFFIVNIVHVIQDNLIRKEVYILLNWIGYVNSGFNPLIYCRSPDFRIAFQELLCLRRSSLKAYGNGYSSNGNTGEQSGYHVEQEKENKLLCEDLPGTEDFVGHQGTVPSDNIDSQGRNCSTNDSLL
DRD3 antagonist: antagonists of human D3 dopamine receptor; P35462; D3R cells, DiscoveRx beta-arrestin luminescence, antagonist mode; hits give low values; max response, negative = inhibition, %; actives 2.5% (n = 360,000); AID 652054; in the data active = max response below about -50%; inconclusive = no clear call, values can overlap the other calls
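Cells plated overnight at 1500 cells/well, then exposed to library compounds with dopamine controls for 90 minutes at 37 degrees C. DiscoveRx reagent added for 30–60 minutes at room temperature; luminescence read, quantitative HTS format.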
D3 ag: D3 dopamine receptor (human) agonism. P35462. D3R DiscoveRx beta-arrestin cells, luminescence, 90 min. max activation, %. actives 0.58% (n = 410,000); in the data active = max activation above about 30%
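Agonist-mode cell screen: cells plated at 1500/well and incubated overnight at 37 °C, then exposed to library compounds for 90 min at 37 °C. Detection reagent was added for 30–60 min at room temperature, and luminescence was read.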
Hits are given with their value; 0 = inactive; ? = inconclusive; - = no result given. Compounds with a hit are over-represented: about 2.8% of the library has one in this group of screens.

SMILES | Giardia killer | B2AR arrestin | DRD3 antagonist | D3 ag
Cc1ccc(O)c(CN2CCN(c3ccccc3)CC2)c1 | 0 | 0 | -80 | 0
Cn1c(=O)oc(=O)c2ccccc21 | 0 | - | 0 | 31
OC[C@@H](O)[C@H]1O[C@@H]2O[C@@H](C(Cl)(Cl)Cl)O[C@@H]2[C@H]1O | - | - | - | 0
C1=C(c2c[nH]c3ccccc23)CCNC1 | - | 0 | - | -
COc1ccc(CN2CCCC(C(=O)c3ccccc3SC)C2)cc1O (centres undefined) | 0 | 0 | -61 | 0
CC(Cc1ccccc1)NCCn1cnc2c1c(=O)n(C)c(=O)n2C (centres undefined) | - | - | - | 0
CCC(OC(C)=O)C(CC(C)NC)(c1ccccc1)c1ccccc1 (centres undefined) | - | - | - | 0
COc1ccc(CN2CCN(c3ccccc3)CC2)c(C)c1C | 0 | 0 | -75 | 0
COc1cc(C[C@@H](C)N)c(OC)cc1C | - | - | - | 0
CCOC(=O)C1(CCOc2ccccc2)CCN(Cc2ccc(C)s2)CC1 | 0 | 0 | -50 | 0
Cc1ccccc1-n1c(CF)nc2ccc(N)cc2c1=O | - | - | - | 0
COc1cccc(CN2CC=C(c3ccc(F)cc3)CC2)c1 | 0 | 0 | -77 | 0
NCC(O)c1cc(O)c(O)cc1F (centres undefined) | 0 | 0 | 0 | 176
CCN(CC)/[N+]([O-])=N/O | - | - | - | 0
CCOc1ccccc1N1C(=O)NC(=O)/C(=C/c2ccc3c4c(cccc24)CC3)C1=O | 0 | 0 | -52 | 0
CC(=O)O/C(=C1\CC2C3CC=C4CC(OC(C)=O)CCC4(C)C3CCC2(C)C1=O)C(F)(F)F (centres undefined) | 0 | - | -70 | 0
OC1(c2ccc(F)cc2)CC2CCC(C1)N2Cc1nnnn1C1CCCCC1 (centres undefined) | 0 | 0 | ? | 0
CCCCCCN1CCN(c2ccc(Cl)cc2)CC1 | 0 | 0 | ? | 0
COc1ccc(C(=O)C(Cc2ccccc2)N(C)C)cc1 (centres undefined) | 0 | 0 | 0 | 0
Oc1cc2c(cc1CN1CCN(c3ccc(F)cc3)CC1)OCO2 | 0 | 0 | -66 | 0
Cc1cccc(-n2c(/C=C/c3ccc([N+](=O)[O-])o3)nc3ccccc3c2=O)c1 | -88 | 0 | 0 | 0
CN(C)C(=S)SSC(=S)N(C)C | -85 | ? | -74 | 0
CCc1ccc(CN2CCCC(C(=O)c3sccc3C)C2)o1 (centres undefined) | 0 | 0 | -52 | 0
CN1C(=O)C(O)N=C(c2ccccc2)c2cc(Cl)ccc21 (centres undefined) | - | - | - | 0
Oc1ccc2c3c1O[C@H]1[C@@H](O)C=C[C@H]4[C@@H](C2)NCC[C@@]341 | - | - | - | 0
SMILES | Giardia killer | B2AR arrestin | DRD3 antagonist | D3 ag
O=C1NC(=O)C2(Cc3ccccc3N3CCCC32)C(=O)N1c1cccc(Cl)c1 (centres undefined) | 0 | 0 | 0 | 0
CN1CCN=C(c2ccccc2)c2cc(Cl)ccc21 | - | - | - | 0
Cc1cccc(OCC(=O)N2CCN(Cc3ccncc3)CC2)c1 | 0 | 0 | -77 | 0
CC1(C)S[C@@H]2[C@H](N)C(=O)N2[C@H]1C(=O)O | - | - | - | 0
COc1cc(OC)c(OC)cc1CNCCc1ccc(F)cc1 | 0 | 0 | 0 | 0
Fc1ccc(CN2CCN(c3ccc(Cl)cc3)CC2)cc1 | 0 | 0 | -52 | 0
CC(NCc1ccc(Cl)cc1Cl)C(O)c1ccccc1 (centres undefined) | 0 | 0 | -56 | 0
O=C(CCl)c1ccc(Cl)cc1Cl | - | - | - | 0
OCCN1C2CCC1CC(O)(c1ccc(F)cc1)C2 (centres undefined) | 0 | 0 | -68 | 0
CCCCNC(C)(C)[P+](=O)O | - | - | - | 0
N#Cc1c(/N=C/C2C(=O)NC(=S)NC2=O)sc2c1CCCC2 | 0 | 0 | 0 | 32
CCN1CCN(Cc2ccccc2C)CC1 | 0 | 0 | -66 | 0
COc1ccc(C(CNC(=O)c2ccc3c(c2)CCC3)N(C)C)cc1 (centres undefined) | 0 | 0 | -81 | 0
Cc1ccsc1C(=O)C1CCCN(Cc2cnn(C(C)C)c2)C1 (centres undefined) | 0 | 0 | -73 | 0
O=C(c1ccc(C(F)(F)F)cc1)C1CCCN(C2CCSCC2)C1 (centres undefined) | 0 | 0 | -57 | 0
CC(C)N1CC=C(c2c[nH]c3ccccc23)CC1 | 0 | 0 | -58 | 0
O=[N+]([O-])c1ccc(N2CCCC(C(F)(F)F)C2)c2ccncc12 (centres undefined) | 0 | 0 | 0 | 32
O=C(c1cc(F)ccc1F)C1CCCN(Cc2cc(Cl)ccc2O)C1 (centres undefined) | ? | 0 | ? | 0
CN(C)[C@H](Cc1ccccc1)c1ccccc1 | - | - | - | 0
COc1cccc(N2C(=O)NC(=O)/C(=C/c3ccc4c5c(cccc35)CC4)C2=O)c1 | - | 0 | - | -
Fc1ccc(CCNCc2ccc(Cl)c(Cl)c2)cc1 | 0 | 0 | -72 | 0
CCCN1CCC[C@H](c2cccc(O)c2)C1 | 0 | 0 | 0 | 121
Cc1cccc(-n2c(/C=C/c3ccccc3O)nc3ccccc3c2=O)c1 | - | - | - | 0
O=C1C(I)=CC(=C(c2cc(I)c(O)c(I)c2)c2ccccc2C(=O)O)C=C1I | - | - | - | 0
CCOC(=O)NC(O)C(Cl)(Cl)Cl (centres undefined) | - | - | - | 0
SMILES | Giardia killer | B2AR arrestin | DRD3 antagonist | D3 ag
COc1cc(OC)c(OC)cc1CNC(C)C(O)c1ccccc1 (centres undefined) | 0 | 0 | -67 | 0
CCCN1CCC[C@@H](c2cccc(O)c2)C1 | 0 | 0 | 0 | 0
C[C@H]1CC[C@@H]2[C@@H](C)[C@H]3C(C[C@H]4C5CC[C@H]6C[C@@H](O)CC[C@]6(C)C5CC[C@]34C)N2C1 (some centres undefined) | 0 | - | - | -
Cc1cc(O)c(CN2CCN(c3ccccc3)CC2)cc1C | 0 | 0 | -65 | 0
Cn1ncnc2c(=O)n(C)c(=O)nc1-2 | -88 | 0 | -81 | 0
CNC(C)Cc1ccccc1OC (centres undefined) | - | - | - | 0
CCCN(CCC)c1c([N+](=O)[O-])cc(S(N)(=O)=O)cc1[N+](=O)[O-] | - | - | - | 0
Cc1cccc(CN2CCN(c3ccc(Cl)cc3)CC2)c1 | 0 | 0 | -95 | 0
NC(=O)CN1CC(O)CC1=O (centres undefined) | - | - | - | 0
CCN(CC)CCCOC(=O)C(OC(C)C)(c1ccccc1)c1ccccc1 | 0 | 0 | -101 | 0
Cc1ccsc1C(=O)C1CCCN(Cc2ccccc2O)C1 (centres undefined) | 0 | 0 | -53 | 0
CC(NCc1ccc(Cl)cc1)C(O)c1ccccc1 (centres undefined) | 0 | 0 | -105 | 0
O=c1[nH]c(=S)n(C2CC2)c(O)c1C=NCCN1CCOCC1 | 0 | 0 | 0 | 0
COc1ccccc1CNCCc1ccc(F)cc1 | 0 | 0 | -55 | 0
BrCCc1ccccc1 | 0 | 0 | -99 | 0
Cc1ccc(-c2nc3c(=O)n(C)c(=O)nc-3n(C)n2)cc1 | -95 | - | - | -
Cc1cc(C(=O)N=Nc2c(O)n(C)c3ccccc23)c(C)o1 | 0 | 0 | 0 | 0
O=c1c2ccccc2nc(/C=C/c2ccc([N+](=O)[O-])o2)n1-c1ccc(O)cc1 | -85 | 0 | ? | 0
C[C@]12CC[C@@H]3c4ccc(OC(=O)N(CCCl)CCCl)cc4CC[C@H]3[C@@H]1CC[C@@H]2OP(=O)(O)O | - | - | - | 0
COc1cc(CC2(CCc3ccncc3)C(=O)NC(=O)NC2=O)cc(OC)c1OC | 0 | 0 | 0 | 0
